Compound activity from PubChem BioAssay.
The list is not random: actives were taken first. Their share in the collection is about 2.4%.
PERK inhibitor: human PERK inhibition, primary cell-based screen. inhibition, % at 5.6 µM. Q9NZJ5. 220,000 compounds, 0.17% hits. CHO PERK-DD fusion, SEAP luminescence translation reporter;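 active means inhibition above the mean inhibition of all tested compounds plus 3 SD, set separately per screening campaign, cut at about 2.9% in these data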;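 further: PERK kinase domain activated by AP20187 dimerizer at 100 nM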
Target sequence (Q9NZJ5 whole entry, looked up, the tested form may be a part): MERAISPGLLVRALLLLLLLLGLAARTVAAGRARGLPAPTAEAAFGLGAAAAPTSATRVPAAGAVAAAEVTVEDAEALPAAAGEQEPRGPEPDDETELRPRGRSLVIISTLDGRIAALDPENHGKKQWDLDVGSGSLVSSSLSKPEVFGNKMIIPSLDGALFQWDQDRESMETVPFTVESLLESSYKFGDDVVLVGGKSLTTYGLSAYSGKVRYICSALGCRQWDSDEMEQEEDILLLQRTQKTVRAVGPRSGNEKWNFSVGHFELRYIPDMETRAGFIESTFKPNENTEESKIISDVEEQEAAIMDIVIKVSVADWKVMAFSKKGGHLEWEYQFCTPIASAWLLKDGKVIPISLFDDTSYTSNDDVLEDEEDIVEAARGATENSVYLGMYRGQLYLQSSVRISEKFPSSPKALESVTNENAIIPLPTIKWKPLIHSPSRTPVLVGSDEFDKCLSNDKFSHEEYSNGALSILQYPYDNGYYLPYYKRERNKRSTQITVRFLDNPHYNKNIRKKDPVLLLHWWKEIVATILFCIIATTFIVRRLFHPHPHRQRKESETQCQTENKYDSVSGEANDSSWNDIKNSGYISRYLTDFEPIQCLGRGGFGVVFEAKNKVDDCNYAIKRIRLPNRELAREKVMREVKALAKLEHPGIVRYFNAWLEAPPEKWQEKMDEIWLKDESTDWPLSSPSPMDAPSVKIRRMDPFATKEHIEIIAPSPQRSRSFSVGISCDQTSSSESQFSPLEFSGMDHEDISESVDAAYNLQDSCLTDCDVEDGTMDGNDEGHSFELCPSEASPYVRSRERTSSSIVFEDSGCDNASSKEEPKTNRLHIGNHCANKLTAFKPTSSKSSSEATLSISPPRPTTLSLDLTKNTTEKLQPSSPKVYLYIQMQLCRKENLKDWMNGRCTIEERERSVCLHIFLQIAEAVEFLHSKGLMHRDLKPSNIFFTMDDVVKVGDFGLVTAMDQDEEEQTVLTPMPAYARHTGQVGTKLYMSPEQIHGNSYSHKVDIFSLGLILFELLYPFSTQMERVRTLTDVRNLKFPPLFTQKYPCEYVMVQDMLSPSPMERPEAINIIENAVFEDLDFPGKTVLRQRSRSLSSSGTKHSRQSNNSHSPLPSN
PABP1 MLLE inh: blocks PAM2 peptide binding to the PABP1 MLLE domain; P11940; GST-MLLE / FITC-PAM2 fluorescence polarization; inhibition, % at 20 µM; 360,000 compounds, 0.36% hits; in the data active means inhibition above about 35%, passing the limit was not always enough
PfM18AAP inh: blocks P. falciparum M18 aspartyl aminopeptidase; recombinant PfM18AAP, H-Glu-NHMec fluorogenic cleavage; inhibition, % at 7.35 µM; 290,000 compounds, 1.2% hits; AID 1822;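 active means inhibition above the campaign mean inhibition over all tested compounds plus 3 SD, cut at about 28% in these data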
PABP polyA inh: PABP-poly(A) binding inhibition; P11940; PABP-poly(A) RNA binding, fluorescence polarization; inhibition, % at 35 µM; 290,000 compounds, 1% hits; AID 2014;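 further: calls also rest on retests at 20 µM and on dose response follow-up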
eIF4H inh: inhibitors of RNA binding by human eIF4H | 290,000 compounds, 0.94% hits | eIF4H fluorescence polarization binding assay | inhibition, % at 35 µM | AID 2012 | Q15056;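 further: calls also rest on retests at 20 µM and on dose response follow-up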
eIF4E 4G PPI: inhibitors of eIF4E and eIF4G interaction in translation initiation; P63073+Q04637; TR-FRET eIF4E-eIF4GI(517-606) binding, 2 h; inhibition, % at 21.7 µM; 220,000 compounds, 0.37% hits; AID 782;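 active means inhibition above about 30%, limit read from the data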
Numbers stand for hits; . = inactive; ? = inconclusive; / = no result given; + = active, no number; ! = not confirmed by another sample. Unless noted, how the calls were made is not given here.

SMILES | PERK inhibitor | PABP1 MLLE inh | PfM18AAP inh | PABP polyA inh | eIF4H inh | eIF4E 4G PPI
O=C1NN(c2ccc(Cl)cc2)C(=O)/C1=C\c1ccc(-c2cccc(C(=O)O)c2)o1 | . | . | . | . | . | 32
CCN(CC)S(=O)(=O)c1cc(F)ccc1OC | . | . | . | . | . | 35
CC(C)(C)NS(=O)(=O)c1cccc2nsnc12 | 3.7 | / | . | / | / | /
Cc1ccc(C)c(NC(=O)C2CC3CCC2C3)c1 (stereo unspecified) | / | . | . | . | . | /
C=CCNC(=O)/C(C#N)=C/c1cn(-c2ccccc2)nc1-c1cccs1 | . | . | . | . | . | .
O=c1c(-c2ccccc2)n[nH]c2ccccc12 | . | . | . | . | . | .
Cc1cccc(NC(=S)Nc2cccc(C(F)(F)F)c2)n1 | . | . | . | . | . | .
COc1ccc2c(c1)c1nc3ccccc3nc1n2Cc1ccc(OC(C)C)c(OC)c1 | . | . | . | + | 78.4 | .
CCOc1ccc2nc(SCC(=O)c3cccs3)sc2c1 | . | . | . | . | . | .
Nc1c(C(=O)O)sc2nc(-c3ccc(F)cc3)cc(-c3ccccc3)c12 | . | . | . | 48 | . | .
CN(C)/C=C(\C#N)C(=O)N/N=C/c1ccc(Cl)cc1 | . | . | . | . | . | .
COc1ccccc1NC(=S)NCCSc1ccc(Cl)cc1 | . | . | . | . | . | 33
C/C(=N\NC(=S)NCCc1ccccc1)c1cccc(Br)c1 | . | 39.5 | . | . | . | .
COc1cccc(C2CC(=O)N3CN(c4cccc(Cl)c4C)CSC3=C2C#N)c1OC (stereo unspecified) | . | . | . | . | . | .
C=C1CCN([C@H](C(=O)OCc2cccc(C)c2)C(C)C)S(=O)(=O)c2ccccc21 | / | . | / | . | . | .
CCOC(=O)c1ccc(N=c2sc(C(=O)OC)cc(=O)n2C2CC2)cc1 | 3.1 | . | . | / | / | .
COc1ccc(/C=N/NC(=S)Nc2cccc(C(=O)O)c2)cc1 | . | . | 30 | . | . | .
CCN(c1cccc(C)c1)S(=O)(=O)c1ccc(-c2cc(C)no2)s1 | / | . | . | . | 88.3 | /
O=c1cnnc(N/N=C/c2ccccn2)[nH]1 | . | . | . | . | . | .
CN(C(=S)NC(=O)Cc1ccccc1)c1ccccc1 | . | . | . | . | . | .
O=c1c(-c2ccccc2)coc2c(CN3CCCC3)c(O)ccc12 | . | . | . | . | . | 75.7
CN1CCN(c2c(F)cc3c(=O)c(C(=O)O)cn4c3c2SCC4)CC1 | . | . | . | 61! | 97! | .
CCOc1c(Br)ccc2c1sc1nc[nH]c(=O)c12 | . | . | . | . | . | .
CCN(CC(=O)Nc1c(F)cccc1F)C(=O)CNC(=O)c1ccc(Br)o1 | / | . | / | / | / | /
Cc1ccc2c(c1)=N/C(=N\c1[nH]c(O)c3ccccc13)N=2 | / | . | / | / | / | /
SMILES | PERK inhibitor | PABP1 MLLE inh | PfM18AAP inh | PABP polyA inh | eIF4H inh | eIF4E 4G PPI
O=C(NCc1ccc(/C=c2\sc3n(c2=O)CCN=3)o1)C(=O)Nc1ccccc1 | . | / | . | . | 81.6 | .
O=C(OCc1cn([C@H]2CN(Cc3cccs3)[C@@H](c3ccc(Cl)cc3)C[C@@H]2O)nn1)c1ccccc1 | / | . | / | / | / | /
O=C(OCc1cc(=O)n2c(n1)sc1ccccc12)c1ccc2c(=O)n3c(nc2c1)CCC3 | / | . | / | 52 | 75 | /
Oc1c(N=NC(=S)Nc2ccccc2F)c2ccccc2n1Cc1ccccc1 | . | . | . | . | . | .
O=C1N(C2CCCC2)C[C@@H]2C[C@@H](c3cn[nH]c3-c3ccc(Cl)cc3)N3CCC[C@@]123 | . | . | . | 56 | . | .
CC1(c2ccc3c(c2)OCCCO3)NC(=O)N(CC(=O)Nc2cccc(C#N)c2)C1=O (stereo unspecified) | / | . | / | / | / | /
COc1cc(/C=C2\SC(N)=NC2=O)cc(Cl)c1O | / | . | . | 11 | . | /
Cc1cnc(C(=O)OCc2nc3ccccc3o2)cn1 | / | . | / | / | / | /
CCCCN1CC(COCc2ccccc2)Oc2cccc(OCc3ccc(OC)cc3)c2S1(=O)=O (stereo unspecified) | / | . | / | / | / | /
CN1C(=O)c2ccccc2NC(=O)[C@]12O[C@@H]2c1cccc(O)c1 | / | . | / | . | 88 | .
O=C(Nc1ccccc1)c1sc(N2CCOCC2)nc1-c1ccccc1 | . | . | . | 75.1 | + | .
CC1CCCCC12NC(=O)N(CC(=O)OCC(=O)c1ccc(OC(F)F)cc1OC(F)F)C2=O (stereo unspecified) | / | . | . | . | . | /
CC(=O)c1ccc2c(c1)N(C)c1ccccc1S2 | . | . | . | . | . | .
Cc1nn(C)c(C(=O)NC(=S)Nc2ccc([N+](=O)[O-])cc2)c1Cl | / | 40 | . | . | . | /
CCOc1ccc(-n2c(SCC(=O)NC)nnc2-c2ccco2)cc1 | / | . | . | . | . | /
OCCCNc1ncnc2c1ncn2[C@H]1CN(Cc2ccco2)C[C@@H](CO)O1 | / | . | / | / | / | /
O=C(CSc1nnc(NC2CCCCC2)s1)N1CCOCC1 | / | . | / | / | / | /
C/C(=N\NC(=O)c1ccc(C)cc1C)c1ccc2c(c1)Nc1ccccc1S2 | . | . | . | . | . | .
CN(CC(=O)Nc1ccccc1Cl)C(=O)COC(=O)/C=C/c1cccc(C(F)(F)F)c1 | / | . | / | / | / | /
O=C(Cc1ccccc1)N/N=C/c1ccc(OC(=O)/C=C\c2ccco2)cc1 | . | . | . | . | . | .
COc1ccc(S(=O)(=O)Nc2cccc(-c3ccc4nncn4n3)c2)c(OC)c1 | / | . | / | / | / | /
COc1ccc(C=C2SC(=S)N(CCCC(=O)Nc3ccc(C(=O)O)c(O)c3)C2=O)cc1OC | / | . | / | / | / | /
O=C(NCc1ccc(Cl)cc1)c1ccc(CNc2c(N3CCCC3)c(=O)c2=O)cc1 | . | . | . | . | . | 56.6
O=C(c1ccco1)N1CCN(C(=O)c2cc(-c3ccccn3)nc3ccc(Cl)cc23)CC1 | . | . | . | . | 100 | .
CCn1c(SCc2ccccc2Cl)nc2nc3c(cc2c1=O)CCCC3 | . | . | . | 60 | + | .
CN=C1SC(CC(=O)Nc2ccccc2F)C(=O)N1C (stereo unspecified) | 4.4 | . | . | . | . | .
COc1ccc(OC(=O)CN2C(=O)C3C4CCC(C4)C3C2=O)cc1 (stereo unspecified) | . | . | . | + | . | .
Cc1ccc2cc(C3CC(c4ccco4)=NN3C(=O)CCC(=O)O)c(Cl)nc2c1 (stereo unspecified) | . | . | . | 4.5 | ? | .
Oc1cccc(C(=S)N2CCCCC2)c1 | . | 38 | . | . | . | .
O=[N+]([O-])c1ccc(CSc2ccc(S(=O)(=O)N3CCOCC3)cn2)cc1 | / | 37 | / | / | / | /
